In PubChem BioAssay AID1159580 (chemical genetic matrix, 2015):
Screen size: about 5,500 compounds; about 2,000 (36%) were called active. About 18% were inconclusive and are not listed. Cut-off read from the data, not from the text of the source: active = normalized growth mostly below about 0.91 (no sharp cut-off); inconclusive = no clear call, values can overlap the other calls; inactive = mostly above about 0.92. The list shows a part of the results.

Experiment: chemical genetic growth profiling, strain panel (AID 1159580);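 note: tested at 20 µM; growth read once vehicle control cultures reached saturation at 30 °C; 1 = growth at the plate median or of vehicle wells; lower values mean less growth of the strain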
Details: growth OD

Measured: normalized growth

O=C(NCO)c1cccnc1
inactive: S. cerevisiae deletion strains, locus YJR075W, strain HOC1, active compounds read low 0.992 | S. cerevisiae deletion strains, locus YKL009W, strain mrt4, active compounds read low 0.984 | S. cerevisiae deletion strains, locus YKL068W, active compounds read low 0.974 | S. cerevisiae deletion strains, locus YKL085W, strain MDH1 (second series), active compounds read low 1 | S. cerevisiae deletion strains, locus YKL085W, strain MDH1, active compounds read low 1 | S. cerevisiae deletion strains, locus YKL160W, strain elf1, active compounds read low 1.01 | S. cerevisiae deletion strains, locus YKL190W, strain CNB1, active compounds read low 0.997 | S. cerevisiae deletion strains, locus YKR001C, strain vps1, active compounds read low 0.99 | S. cerevisiae deletion strains, locus YKR026C, strain gcn3, active compounds read low 1.01 | S. cerevisiae deletion strains, locus YKR091W, strain srl3, active compounds read low 1 | S. cerevisiae deletion strains, locus YLL001W, strain dnm1, active compounds read low 0.992 | S. cerevisiae deletion strains, locus YLL026W, active compounds read low 1 | S. cerevisiae deletion strains, locus YLL041C, strain sdh2, active compounds read low 1.01 | S. cerevisiae deletion strains, locus YLR027C, strain aat2, active compounds read low 1.01 | S. cerevisiae deletion strains, locus YLR039C, strain RIC1, active compounds read low 0.939 | S. cerevisiae deletion strains, locus YLR058C, strain SHM2, active compounds read low 0.986 | S. cerevisiae deletion strains, locus YLR102C, strain apc9, active compounds read low 0.985 | S. cerevisiae deletion strains, locus YLR113W, strain HOG1, active compounds read low 0.997 | S. cerevisiae deletion strains, locus YLR221C, strain rsa3, active compounds read low 1.01 | S. cerevisiae deletion strains, locus YLR258W, strain gsy2, active compounds read low 1.01 | S. cerevisiae deletion strains, locus YLR262C, strain YPT6 (second series), active compounds read low 0.995 | S. cerevisiae deletion strains, locus YLR262C, strain YPT6, active compounds read low 0.954 | S. cerevisiae deletion strains, locus YLR268W, strain sec22, active compounds read low 0.993 | S. cerevisiae deletion strains, locus YLR320W, strain mms22, active compounds read low 1 | S. cerevisiae deletion strains, locus YLR330W, strain CHS5, active compounds read low 0.981 | S. cerevisiae deletion strains, locus YLR342W, strain FKS1 (second series), active compounds read low 1.01 | S. cerevisiae deletion strains, locus YLR342W, strain FKS1, active compounds read low 1.01 | S. cerevisiae deletion strains, locus YLR357W, strain rsc2, active compounds read low 0.974 | S. cerevisiae deletion strains, locus YLR370C, strain arc18, active compounds read low 1.01 | S. cerevisiae deletion strains, locus YLR371W, strain rom2, active compounds read low 0.971 | S. cerevisiae deletion strains, locus YLR384C, strain iki3, active compounds read low 0.997 | S. cerevisiae deletion strains, locus YLR418C, strain cdc73, active compounds read low 1.03 | S. cerevisiae deletion strains, locus YML016C, strain PPZ1, active compounds read low 0.998 | S. cerevisiae deletion strains, locus YML032C, strain rad52, active compounds read low 0.975 | S. cerevisiae deletion strains, locus YML120C, strain ndi1, active compounds read low 1.01 | S. cerevisiae deletion strains, locus YML124C, strain tub3, active compounds read low 1 | S. cerevisiae deletion strains, locus YMR058W, strain fet3, active compounds read low 1 | S. cerevisiae deletion strains, locus YMR078C, strain ctf18, active compounds read low 0.993 | S. cerevisiae deletion strains, locus YMR125W, strain sto1, active compounds read low 0.997 | S. cerevisiae deletion strains, locus YMR129W, active compounds read low 0.987 | S. cerevisiae deletion strains, locus YMR205C, strain PFK2, active compounds read low 0.992 | S. cerevisiae deletion strains, locus YMR223W, strain ubp8, active compounds read low 0.988 | S. cerevisiae deletion strains, locus YMR231W, strain pep5, active compounds read low 1.01 | S. cerevisiae deletion strains, locus YMR263W, strain SAP30, active compounds read low 0.999 | S. cerevisiae deletion strains, locus YMR307W, strain GAS1, active compounds read low 1.08 | S. cerevisiae deletion strains, locus YNL067W, strain RPL9B, active compounds read low 0.995 | S. cerevisiae deletion strains, locus YNL071W, strain lat1, active compounds read low 1.02 | S. cerevisiae deletion strains, locus YNL128W, strain TEP1, active compounds read low 0.999 | S. cerevisiae deletion strains, locus YNL153C, strain GIM3, active compounds read low 1 | S. cerevisiae deletion strains, locus YNL183C, strain NPR1, active compounds read low 0.92 | S. cerevisiae deletion strains, locus YNL209W, strain ssb2, active compounds read low 0.999 | S. cerevisiae deletion strains, locus YNL233W, strain BNI4, active compounds read low 1.01 | S. cerevisiae deletion strains, locus YNL248C, strain rpa49, active compounds read low 1 | S. cerevisiae deletion strains, locus YNL250W, strain rad50, active compounds read low 0.983 | S. cerevisiae deletion strains, locus YNL271C, strain bni1, active compounds read low 0.978 | S. cerevisiae deletion strains, locus YNL298W, strain CLA4, active compounds read low 0.996 | S. cerevisiae deletion strains, locus YNL307C, strain MCK1, active compounds read low 0.993 | S. cerevisiae deletion strains, locus YNL322C, strain KRE1 (second series), active compounds read low 1.01 | S. cerevisiae deletion strains, locus YNL322C, strain KRE1, active compounds read low 0.986 | S. cerevisiae deletion strains, locus YNR049C, strain mso1, active compounds read low 1.01 | S. cerevisiae deletion strains, locus YNR052C, strain pop2, active compounds read low 0.984 | S. cerevisiae deletion strains, locus YOL006C, strain TOP1, active compounds read low 0.997 | S. cerevisiae deletion strains, locus YOL012C, strain htz1 0.887 | S. cerevisiae deletion strains, locus YOL147C, strain pex11, active compounds read low 0.988 | S. cerevisiae deletion strains, locus YOR001W, strain rrp6, active compounds read low 0.999 | S. cerevisiae deletion strains, locus YOR061W, strain CKA2, active compounds read low 0.991 | S. cerevisiae deletion strains, locus YOR069W, strain VPS5, active compounds read low 0.989 | S. cerevisiae deletion strains, locus YOR070C, strain gyp1, active compounds read low 1 | S. cerevisiae deletion strains, locus YOR080W, strain dia2, active compounds read low 1 | S. cerevisiae deletion strains, locus YOR083W, strain WHI5, active compounds read low 1 | S. cerevisiae deletion strains, locus YOR106W, strain vam3, active compounds read low 1.02 | S. cerevisiae deletion strains, locus YOR136W, strain idh2, active compounds read low 0.982 | S. cerevisiae deletion strains, locus YOR144C, strain elg1, active compounds read low 0.978 | S. cerevisiae deletion strains, locus YOR184W, strain ser1, active compounds read low 0.959 | S. cerevisiae deletion strains, locus YOR231W, strain MKK1, active compounds read low 0.98 | S. cerevisiae deletion strains, locus YOR265W, strain rbl2, active compounds read low 1.01 | S. cerevisiae deletion strains, locus YOR270C, strain vph1, active compounds read low 1.02 | S. cerevisiae deletion strains, locus YOR290C, strain snf2, active compounds read low 0.943 | S. cerevisiae deletion strains, locus YOR316C, strain cot1, active compounds read low 0.997 | S. cerevisiae deletion strains, locus YPL051W, strain arl3, active compounds read low 1 | S. cerevisiae deletion strains, locus YPL055C, strain LGE1, active compounds read low 1.02 | S. cerevisiae deletion strains, locus YPL078C, strain atp4, active compounds read low 1.01 | S. cerevisiae deletion strains, locus YPL106C, strain sse1, active compounds read low 0.998 | S. cerevisiae deletion strains, locus YPL240C, strain hsp82, active compounds read low 1.02 | S. cerevisiae deletion strains, locus YPL241C, strain CIN2, active compounds read low 0.958 | S. cerevisiae deletion strains, locus YPL256C, strain CLN2, active compounds read low 0.985 | S. cerevisiae deletion strains, locus YPR119W, strain clb2, active compounds read low 0.986 | S. cerevisiae deletion strains, locus YPR141C, strain kar3, active compounds read low 0.992 | S. cerevisiae deletion strains, locus YPR163C, strain tif3, active compounds read low 0.989 | S. cerevisiae deletion strains, locus YPR167C, strain met16, active compounds read low 1 | S. cerevisiae deletion strains, strain wtn01, active compounds read low 0.996 | S. cerevisiae strains, strain wild type, active compounds read low 0.986
